From PMC3218832

molecular target: RELARELA (p65 homodimer) (Homo sapiens, UniProt Q04206 1-307); assay: protein binding microarray; high values mean tight binding; conditions: dsDNA, one strand shown
Sequence (Q04206 1-307): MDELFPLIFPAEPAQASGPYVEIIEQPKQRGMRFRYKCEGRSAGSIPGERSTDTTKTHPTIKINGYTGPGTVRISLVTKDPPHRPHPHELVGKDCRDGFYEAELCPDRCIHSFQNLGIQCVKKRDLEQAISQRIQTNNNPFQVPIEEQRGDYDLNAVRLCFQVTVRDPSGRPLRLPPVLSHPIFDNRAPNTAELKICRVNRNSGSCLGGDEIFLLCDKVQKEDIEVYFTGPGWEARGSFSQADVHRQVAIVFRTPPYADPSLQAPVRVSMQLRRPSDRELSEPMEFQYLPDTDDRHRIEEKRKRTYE

| Sequence | binding signal [z-score] |
| --- | --- |
| AAAGAAGTCCT | -0.118 |
| GAGTTCTCCCC | 0.519 |
| CGGATTGCCCC | 2 |
| CAAGGAGCCCC | -0.885 |
| GAAGACACCCC | -0.516 |
| GGGTGTGTCCC | 0.547 |
| CGGGGCATCCT | -0.458 |
| AGAAGTCTCCT | -0.456 |
| AGGTACATCCT | -0.603 |
| GAATTGTCCCC | 1.03 |
| CAAAACACCCC | 0.0833 |
| AAGGTATTCCT | -0.0185 |
| AAATGCCCCCC | 0.508 |
| CAAAGGCTCCT | -0.998 |
| AAAGTTACCCT | -0.188 |
| CAATGACTCCT | -0.344 |
| CAGAAGGCCCC | -0.908 |
| CAGAGATTCCT | 0.143 |
| AAAGTGCCCCC | 0.331 |
| AAGGGGCTCCT | -0.668 |

| Sequence | binding signal [z-score] |
| --- | --- |
| GGGATAGTCCC | 2.07 |
| CGGGTATCCCC | 1.9 |
| AAGGTCCCCCC | -0.0871 |
| CGATGTGTCCC | 0.341 |
| AGAGGCGTCCC | -0.0545 |
| GAAGAGCCCCT | -0.596 |
| AGGGTGGTCCC | -0.0899 |
| CGAAGCTTCCC | 0.142 |
| GAGAATGTCCT | 0.673 |
| AGGAATGCCCT | 1.19 |
| GGAGATATCCT | -0.481 |
| GAAGGTGCCCT | -0.528 |
| CGGTTCATCCT | -0.997 |
| AGAGGTCTCCC | 0.0815 |
| AGATGTTCCCT | 0.238 |
| AGAGATGCCCT | -0.748 |
| AAGATTCTCCT | -0.184 |
| CGGGATGCCCC | 1.39 |
| GAATAGGTCCT | -0.471 |

molecular target: p50p50 homodimer (Homo sapiens, UniProt P19838 7-356); assay: as above; conditions: dsDNA, one strand shown
Sequence (P19838 7-356): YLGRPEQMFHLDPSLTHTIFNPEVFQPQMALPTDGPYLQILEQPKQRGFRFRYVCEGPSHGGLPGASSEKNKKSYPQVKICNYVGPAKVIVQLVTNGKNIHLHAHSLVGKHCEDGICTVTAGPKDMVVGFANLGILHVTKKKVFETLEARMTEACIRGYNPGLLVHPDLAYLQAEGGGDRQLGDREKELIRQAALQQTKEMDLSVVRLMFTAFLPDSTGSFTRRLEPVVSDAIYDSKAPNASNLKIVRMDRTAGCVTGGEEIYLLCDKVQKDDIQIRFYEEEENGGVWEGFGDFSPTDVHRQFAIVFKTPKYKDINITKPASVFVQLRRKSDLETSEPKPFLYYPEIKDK

| Sequence | binding signal [z-score] |
| --- | --- |
| AAAGAAGTCCT | -0.972 |
| GAGTTCTCCCC | 1.01 |
| CGGATTGCCCC | 0.548 |
| CAAGGAGCCCC | 0.241 |
| GAAGACACCCC | -0.135 |
| GGGTGTGTCCC | 0.331 |
| CGGGGCATCCT | 0.212 |
| AGAAGTCTCCT | -1.85 |
| AGGTACATCCT | -0.00392 |
| GAATTGTCCCC | 1.37 |
| CAAAACACCCC | 0.707 |
| AAGGTATTCCT | -0.222 |
| AAATGCCCCCC | 1.24 |
| CAAAGGCTCCT | -1.36 |
| AAAGTTACCCT | 0.663 |
| CAATGACTCCT | -1.02 |
| CAGAAGGCCCC | -0.224 |
| CAGAGATTCCT | -1.43 |
| AAAGTGCCCCC | 1.09 |
| AAGGGGCTCCT | 0.769 |

| Sequence | binding signal [z-score] |
| --- | --- |
| GGGATAGTCCC | 0.707 |
| CGGGTATCCCC | 0.854 |
| AAGGTCCCCCC | 1.12 |
| CGATGTGTCCC | -0.155 |
| AGAGGCGTCCC | -0.0189 |
| GAAGAGCCCCT | 1 |
| AGGGTGGTCCC | 0.541 |
| CGAAGCTTCCC | -0.668 |
| GAGAATGTCCT | -1.23 |
| AGGAATGCCCT | -0.455 |
| GGAGATATCCT | -1.23 |
| GAAGGTGCCCT | -0.946 |
| CGGTTCATCCT | -1.12 |
| AGAGGTCTCCC | -0.751 |
| AGATGTTCCCT | 0.414 |
| AGAGATGCCCT | -1.63 |
| AAGATTCTCCT | -1.03 |
| CGGGATGCCCC | 0.572 |
| GAATAGGTCCT | -1.25 |
